Laboratory results as given in PubChem BioAssay (NCI).
“And” between values parts separate entries of the source, which are not always exact repeats. Equal entries are not always repeated. Compounds without any hit were thinned out: in the full panel of roughly 83,000, 20% have a hit.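 Single-dose data. Exposure time 48 hours. Values below 10 considered active.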 The source made the active and inactive calls.

What follows are compounds tested on MCF7 breast (assay: NCI-60 one-dose screen, 48 h (100 = growth as untreated, 0 = no growth, -100 = all killed)). Conditions: 10 µM unless noted.

Row | SMILES | growth
1 | CCN1CCN(CCNc2nccc(-c3c(-c4cccc(O)c4)nc4sccn34)n2)S1(=O)=O | 86.8% (inactive) and 83.6% (inactive)
2 | CCCCCCCCCCCCCCCc1cc(O)ccc1N | 72.2% (inactive) and 35.3% (inactive)
3 | OCCN1CCN(CCCN2c3ccccc3Sc3ccc(Cl)cc32)CC1 | 77.2% (inactive)
4 | COc1cc(C(=O)N/N=C/c2ccc(N(C)C)cc2)cc(OC)c1OC | 18.3% (inactive)
5 | OC(CSc1ccccc1)CN1CCN(c2cccc(Cl)c2)CC1 (centres undefined) | 102% (inactive) and 94% (inactive)
6 | COc1cc(Nc2nc3ccccc3nc2NS(=O)(=O)c2ccc(NC(=O)c3ccc(C)c(OC)c3)cc2)cc(OC)c1 | 36.6% (inactive) and 5.28% (active)
7 | O=C(Nc1cccc(-n2ccc3c(NC(=O)c4ccccc4)nccc32)c1)c1ccc(Cl)c(C(F)(F)F)c1 | -48.5% (active) and 37.4% (inactive)
8 | CCOC(=O)c1c(C)oc(C)c(C(=O)OCC)c1=O | 97.7% (inactive) and 97.4% (inactive)
9 | C1CCCCNCCC1 | 101% (inactive)
10 | CC(C)CNC(=O)c1ccccc1C(=O)NC1(C(=O)NCC(C)C)CCCC1 | 103% (inactive) and 106% (inactive)
11 | C=C1C(=O)O[C@H]2[C@H]1CC/C(COC(=O)NC1CCC(O)CC1)=C\CC[C@@]1(C)O[C@@H]21 (some centres undefined) | 75.2% (inactive) and 66.7% (inactive)
12 | CC(=O)NC(Cc1ccccc1)C(=O)Oc1ccc2ccccc2c1 (centres undefined) | 113% (inactive) and 97.8% (inactive)
13 | O=C(Oc1cccc(OC(=O)c2ccccc2)c1)c1ccccc1 | 78.7% (inactive) and 107% (inactive)
14 | CC(C)(C)c1ccc(O)c(CNC2CCCCC2)c1 | 93% (inactive) and 93.8% (inactive)
15 | Cc1cccc(/C=C\C(=O)c2ccccc2)c1 | 43.4% (inactive) and 82.6% (inactive)
16 | Clc1ccc(NC(Nc2ccc(Cl)cc2)C(Cl)(Cl)Cl)cc1 | 88.9% (inactive) and 92.1% (inactive)
17 | Cn1cnc([N+](=O)[O-])c1Sc1ncnc2nc[nH]c12 | 36.2% (inactive) and 33.2% (inactive)
18 | CCCCCCCCCCCCOc1ccccc1C=O | 81.7% (inactive)
19 | C[N+](C)(C)CN1C(=O)c2ccccc2C1=O | 92.7% (inactive)
20 | Nc1ncnc2c1ncn2C1CC(O)C(CO)O1 (centres undefined) | 96.1% (inactive) and 97.1% (inactive)
21 | Cc1ccc(S(=O)(=O)Nc2nc3ccccc3nc2Nc2ccc3nsnc3c2)cc1 | 50.9% (inactive) and 50.5% (inactive)
22 | CN(Cc1ccccc1)Cc1ccccc1 | 97.9% (inactive)
23 | COc1cc(C(=O)c2ccc3c(c2)OCO3)cc(OC)c1OC | 23.2% (inactive) and 14.8% (inactive)
24 | CCN(CC)CCOc1ccc(/C=N/Nc2nc3c([nH]2)c(=O)n(C)c(=O)n3C)cc1 | 81.5% (inactive) and 74.6% (inactive)
